The text below walks through data of PubChem BioAssay AID2284375 (EPA ToxCast).

Results filed as inconclusive are left out. Calls of active or inactive are those of the source. Rule for the calls: active = hit-call score of the fitted dose curve at least 0.9, where 1 is the maximum; inconclusive = response in the unintended direction; inactive = score below 0.9.

Sequence of Estrogen receptor (Homo sapiens) (P03372 whole entry, looked up): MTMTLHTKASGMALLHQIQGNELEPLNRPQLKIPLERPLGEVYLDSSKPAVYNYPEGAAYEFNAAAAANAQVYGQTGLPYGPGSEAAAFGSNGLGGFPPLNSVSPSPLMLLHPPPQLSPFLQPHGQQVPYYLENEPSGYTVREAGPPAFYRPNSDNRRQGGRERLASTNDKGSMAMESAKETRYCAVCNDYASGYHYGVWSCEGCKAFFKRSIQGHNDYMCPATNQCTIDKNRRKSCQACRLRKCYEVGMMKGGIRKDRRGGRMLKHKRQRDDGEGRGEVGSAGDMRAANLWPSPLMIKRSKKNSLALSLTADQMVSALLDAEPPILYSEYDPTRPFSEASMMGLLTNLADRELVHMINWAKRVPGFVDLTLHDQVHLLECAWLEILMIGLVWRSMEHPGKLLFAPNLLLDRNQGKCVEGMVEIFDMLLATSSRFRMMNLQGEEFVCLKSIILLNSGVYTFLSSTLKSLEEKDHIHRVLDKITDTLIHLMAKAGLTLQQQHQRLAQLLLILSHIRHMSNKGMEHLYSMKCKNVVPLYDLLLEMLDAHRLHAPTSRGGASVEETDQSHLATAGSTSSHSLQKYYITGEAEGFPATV

In the test the target is Estrogen receptor (Homo sapiens) (UniProt P03372). Briefly: ERF_US_NR_hESR1: Eurofins (ERF) Nuclear Receptor (NR) Cell Based Protein-Protein Interaction LeadHunter Assay for human Estrogen Receptor alpha (ERa) Agonism. On the procedure:
ERF_US_NR_hESR1 is a cell-based, single-readout assay that uses extracted gene-proteins in a cell-line assay. Measurements were taken 5 hours after chemical dosing in a 384-well plate. See ERalpha Human Estrogen NHR Cell Based Agonist Protein-Protein Interaction Assay, DiscoverX.ERF_US_NR_hESR1 is an assay component calculated from the ERF_US_NR_hESR1 assay. It is designed to […].Data from the assay component ERF_US_NR_hESR1 was analyzed at the assay endpoint, ERF_US_NR_hESR1, in the positive analysis fitting direction relative to DMSO as the negative control and baseline of activity. Using a type of binding reporter, gain-of-signal activity can be used to understand changes in binding as they relate to gene ESR1. To generalize the intended target to other relatable targets, this assay endpoint is annotated to the nuclear receptor intended target family, where the subfamily is steroid.
Cells were seeded in a total volume of 20 uL into white walled, 384-well microplates and incubated at 37C overnight prior to testing. Briefly, intermediate dilution of sample stocks was performed to generate 5X sample in assay buffer. 5 uL of 5X sample was added to cells and incubated at37C for 300 minutes. Final assay vehicle concentration was 1%. The results are expressed as a percent efficacy of the control ligand.
On to `FC(F)(F)C(F)(F)C(F)(F)C(F)(F)CCI`, for which the molecule was classed as inactive.
Still for that read-out and setting: to `OCCC(F)(F)C(F)(F)C(F)(F)C(F)(F)C(F)(F)C(F)(F)F` belongs “inactive”.
Take `NC(=O)C(F)(F)C(F)(F)C(F)(F)C(F)(F)C(F)(F)C(F)(F)C(F)(F)F`: the result was inactive.
With `OCC(F)(F)C(F)(F)C(F)(F)C(F)(F)C(F)(F)C(F)(F)C(F)(F)C(F)(F)CO`, the AC50 – broadly, the midpoint of the concentration-response curve, whichever way the signal moves – is 17.1 µM (active).
For the molecule `OCC(F)(F)C(F)(F)C(F)(F)C(F)(F)C(F)(F)C(F)(F)CO`, the AC50 was 25.3 µM (active).
For `N=C(N)C(F)(F)C(F)(F)C(F)(F)C(F)(F)C(F)(F)C(F)(F)C(F)(F)F`, the outcome was inactive.
The same measure, in the same setting: to `O=C(O)C(F)(OC(F)(F)C(F)(OC(F)(F)C(F)(F)C(F)(F)F)C(F)(F)F)C(F)(F)F` (stereo not drawn) belongs “inactive”.
Regarding `FC(F)(I)C(F)(F)C(F)(F)C(F)(F)C(F)(F)C(F)(F)I`, the half-maximal activity concentration (AC50) is 12.1 µM (active).
As to `FC(F)(I)C(F)(F)C(F)(F)C(F)(F)I`, the molecule was classed as inactive.
On to `FC(F)(F)C(F)(F)C(F)(F)C(F)(F)C(F)(F)C(F)(F)I`, for which the molecule was called inactive.
On the same count and under the same terms, to `O=P(O)(O)OCCC(F)(F)C(F)(F)C(F)(F)C(F)(F)C(F)(F)C(F)(F)F` belongs “inactive”; to `C=CC(=O)OCC(F)(F)C(F)(F)C(F)(F)C(F)(F)C(F)(F)C(F)(F)C(F)(F)C(F)F`, “inactive”; to `OCCC(F)(F)C(F)(F)C(F)(F)C(F)(F)C(F)(F)C(F)(F)C(F)(F)C(F)(F)F`, “inactive”.
